Source: the OligoGym collection

target: ZNF20; experiment: pooled miR-30 sensor sort-seq; sequence = guide strand; details: shRNA
Further: reference of the scale not given here.

**Q.** How did the sensor-assay potency score (higher = more potent) turn out when TTTCTCTCCACTGTGCGTCCTT was run?
**A.** -0.157

**Q.** With TAGTGCAAGCTTTATCATGTGA as the sequence, how does the sensor-assay potency score (higher = more potent) read?
**A.** -0.356

**Q.** For TACCACAGTGCTTACATTCATA, which sensor-assay potency score (higher = more potent) is on record?
**A.** -0.662

**Q.** For TATTAAGAGATGAATGACCCGT, which sensor-assay potency score (higher = more potent) is on record?
**A.** -0.0204

**Q.** How did the sensor-assay potency score (higher = more potent) turn out when TTCAATGTTCTGAACTTTCCAT was run?
**A.** -0.266

**Q.** TTGTATTACGAAACCATCCAAG was tested. Which sensor-assay potency score (higher = more potent) did it give?
**A.** -0.687

**Q.** Which sensor-assay potency score (higher = more potent) does the source give for TAAGACTTAGATTTCTCCTGGG here?
**A.** 0.935

**Q.** For TTTCACATGGTGTTATTCCAGG, which sensor-assay potency score (higher = more potent) is on record?
**A.** -0.755

**Q.** With TTTCTGTACATTCTTTACCATC as the sequence, how does the sensor-assay potency score (higher = more potent) read?
**A.** -1.72

**Q.** How did the sensor-assay potency score (higher = more potent) turn out when TTTCTCTTTAGTGCAAGCTTTA was run?
**A.** -0.882

**Q.** With TTCTATATGGATTCTCTCCATA as the sequence, how does the sensor-assay potency score (higher = more potent) read?
**A.** -1.01

**Q.** How did the sensor-assay potency score (higher = more potent) turn out when TGAAGTTGTGAAGCACATCTAA was run?
**A.** -0.501

target: ZNF213; experiment: as above; details: shRNA

**Q.** How did the sensor-assay potency score (higher = more potent) turn out when ATCCCTGCCATCCTCATGCTGG was run?
**A.** -1.09

**Q.** Which sensor-assay potency score (higher = more potent) does the source give for TCACTGGCTGCTTCTGTAGGTC here?
**A.** -0.833

**Q.** How did the sensor-assay potency score (higher = more potent) turn out when TGTAGGTCCTCCACCAAGGCGA was run?
**A.** -0.787

**Q.** Which sensor-assay potency score (higher = more potent) does the source give for TTGAGCCCAAAACCCAGGGTGG here?
**A.** -1.3

**Q.** For TCGGGTTCCGCCTCCTCCGAGG, which sensor-assay potency score (higher = more potent) is on record?
**A.** -1.19

**Q.** TGTCTGGCCTGGCACCACCGGC was tested. Which sensor-assay potency score (higher = more potent) did it give?
**A.** -1.68

**Q.** How did the sensor-assay potency score (higher = more potent) turn out when TTCGGAATCCCTGCCATCCTCA was run?
**A.** -0.738

**Q.** Which sensor-assay potency score (higher = more potent) does the source give for TTTCACTGGCTGCTTCTGTAGG here?
**A.** -0.917

**Q.** Which sensor-assay potency score (higher = more potent) does the source give for TAATACTCTTCTGTTGCCCTTT here?
**A.** 0.353

**Q.** For TTCTGTAGGTCCTCCACCAAGG, which sensor-assay potency score (higher = more potent) is on record?
**A.** -1.39

**Q.** With TTTGAGCCCAAAACCCAGGGTG as the sequence, how does the sensor-assay potency score (higher = more potent) read?
**A.** -0.556

**Q.** Which sensor-assay potency score (higher = more potent) does the source give for TCACTTTGGCCTTTGAGCCCAA here?
**A.** -0.58

target: ZNF214; experiment: as above; details: shRNA

**Q.** Which sensor-assay potency score (higher = more potent) does the source give for TCTTGTGGAAAACACACCGTGA here?
**A.** -0.342

**Q.** For TCTTTGATGAGTGTGAAGCTTT, which sensor-assay potency score (higher = more potent) is on record?
**A.** -0.426

**Q.** Which sensor-assay potency score (higher = more potent) does the source give for TTGGATGTCTATACAAGTCTGA here?
**A.** 0.602

**Q.** Which sensor-assay potency score (higher = more potent) does the source give for TAAACTTTGATTAAAGCTGTTA here?
**A.** -0.478

**Q.** How did the sensor-assay potency score (higher = more potent) turn out when TCTACTGACATGACATTTGTGT was run?
**A.** 0.423

**Q.** How did the sensor-assay potency score (higher = more potent) turn out when TCTGATGAAAGTGAACTCCGGA was run?
**A.** 0.913

**Q.** Which sensor-assay potency score (higher = more potent) does the source give for TATACAAGTCTGATCTCTGAGA here?
**A.** -0.855

**Q.** How did the sensor-assay potency score (higher = more potent) turn out when TTAACCATTCCTGACACTGGGA was run?
**A.** -0.384

**Q.** With TTATAGAATTTCTCTTCTGTGT as the sequence, how does the sensor-assay potency score (higher = more potent) read?
**A.** -0.222

**Q.** Which sensor-assay potency score (higher = more potent) does the source give for TGAGCTGTGACTAAAGTCCTTT here?
**A.** -0.611

**Q.** Which sensor-assay potency score (higher = more potent) does the source give for TTTTATAGAATTTCTCTTCTGT here?
**A.** 1.04

**Q.** How did the sensor-assay potency score (higher = more potent) turn out when TAGAACTGTGACTAAAACCCTT was run?
**A.** -0.352

target: ZNF219; experiment: as above; details: shRNA

**Q.** Which sensor-assay potency score (higher = more potent) does the source give for TTGCCTTTGCAGTAGGGGCAAC here?
**A.** -1.2

**Q.** Which sensor-assay potency score (higher = more potent) does the source give for TAGAGTTGAAGCGGAAGCGCTT here?
**A.** -0.695

**Q.** TTCCGCAGAAAGGACAATCCTT was tested. Which sensor-assay potency score (higher = more potent) did it give?
**A.** -0.585
